Test results as given in PubChem BioAssay (EPA / NIEHS).
The source made the active and inactive calls. The calls were made as follows: active = hit-call score of the fitted dose curve at least 0.9, where 1 is the maximum; inactive = score below 0.9.

read-out: X-box binding protein 1 (XBP1), XBP1 (gene 7494); experiment: LTEA_HepaRG_XBP1: Life Technologies and Expression Analysis (LTEA) Assay for X-box binding protein 1 (XBP1) using HepaRG (AID 2283540); conditions: mRNA level, 48 h; actives raise or lower the signal
Description: LTEA_HepaRG is a cell based, multiplexed-readout assay that uses HepaRG, a human liver cell line, with measurements taken at 48 hours after chemical dosing on a 96-well plate.LTEA_HepaRG_XBP1 is one of 102 assay component(s) measured in the LTEA HepaRG cell culture assay. It is a marker of Diseases associated with XBP1 including Major Affective Disorder 7 and Bipolar Disorder.Data from the assay component LTEA_HepaRG_XBP1 was analyzed into 1 endpoint. This assay endpoint, LTEA_HepaRG_XBP1, was analyzed with bidirectional fitting relative to DMSO as the negative control and baseline of activity. Using a type of inducible reporter, measures of mRNA induction for gain or loss-of-signal activity can be used to understand regulation of transcription factor activity. To generalize the intended target to other relatable targets, this assay endpoint is annotated to the dna binding intended target family, where the subfamily is basic leucine zipper.
A total of 1060 chemcials from the ToxCast library were tested in eight-point concentration-response experiments. Cell culture and cytotoxicity assays were conducted at Thermo Fisher Scientific's Custom Services facility (Madison, WI). A single lot of human HepaRG cells (Thermo Fisher Scientific, Frederick, MD) was used for the cell culture experiments. 96-well format collagen type I coated plates of human HepaRG cells were prepared using established methods. Briefly, cryopreserved HepaRG cells were thawed, plated at a density of approximately 100,000 cells/well in HepaRG Thaw, Plate, and General Purpose media (HPRG770, Thermo Fisher Scientific), and incubated for 48 hours. 0.5% DMSO was selected as vehicle control to balance the requisite need of DMSO in HepaRG cultures to maintain differentiation (for example, baseline metabolism, proportions of hepatocytes vs. cholangiocytes), while enabling further hepatic receptor pathway activation (for example, PXR and CAR) in response to chemical exposure. 48 hours after plating, the culture medium was replaced with HepaRG Serum-Free Incudtion Media. Cells were exposed to each test chemical in duplicate and maintained in CO2 incubators for another 48 hours. Chemical plates were thawed to room temperature and 200x concentrations of treatment groups were prepared. 8-point conentration-reponse curves were made with the highest exposure at 100 uM, followed by half-log dilutions, all in 0.5% DMSO. Each test plate contained variouse controls, induction positive controls (1mM phenobarbital), cytotoxicity positive controls ([…] aflatoxin B1), vehicle controls (0.5% DMSO), and total lysis controls (0.5% DMSO). Cell morphology images were taken using an Essen IncuCyte FLR automated microscope, with six 96-well plates imaged in about 24 minutes. Images were captured and exported and JPEG files. Spent culture media was transfered to black-well plates for the LDH assay, and remaining media was sorted at -80 C for later use. Cells were treated with RLT buffer and frozen until shipped for gene expression analysis. Total RNA was isolated from the cell suspension in 75 uL of Buffer RLT (Qiagen, Germantown, MD 20874) by Quintiles/Expression Analysis (Durham, NC) using a custom isolation procedure. Total RNA from each plate well was transferred to a preamplification plate. Fluidigm's 96.96 Dynamic ArrayTM (Fluidigm, Amsterdam, the Netherlands) technology was used for gene expression analyses by quantitative reverse transcription polymerase chain reaction (qRT-PCR, performed by Quintiles/Expression Analysis, Durham, NC)89. Standard TaqManTM Assays (Applied Biosystems/ThermoFisher Scientific, Foster City, CA) were used to assess the expression of 93 genes selected based on their selectivity and sensitivity to important hepatic receptors known to be modulated by environmental chemicals; importance in human hepatocyte functionality; and hepatotoxicity. […]

Compound | outcome | AC50
CCOP(=S)(OCC)Oc1ccc2c(C)c(Cl)c(=O)oc2c1 | inactive | –
CN(C)C(=O)Nc1cccc(C(F)(F)F)c1 | inactive | –
CCCSP(=O)(OCC)Oc1ccc(Br)cc1Cl (stereo not given) | inactive | –
CN(C)NC(=O)CCC(=O)O | inactive | –
CCOP(=S)(Oc1cnc(C(C)(C)C)nc1)OC(C)C (stereo not given) | – | 50 µM (active)
COP(=O)(OC)C(O)C(Cl)(Cl)Cl (stereo not given) | inactive | –
CCC(=O)Nc1ccc(Cl)c(Cl)c1 | inactive | –
CCCOc1nn(C(=O)NS(=O)(=O)c2ccccc2C(=O)OC)c(=O)n1C | inactive | –
CC(C)=CC1C(C(=O)OCN2C(=O)C3=C(CCCC3)C2=O)C1(C)C (stereo not given) | inactive | –
CN1COCN(Cc2cnc(Cl)s2)C1=N[N+](=O)[O-] | inactive | –
CCOC(=O)CC(SP(=O)(OC)OC)C(=O)OCC (stereo not given) | inactive | –
CCCCN(CC)c1c([N+](=O)[O-])cc(C(F)(F)F)cc1[N+](=O)[O-] | inactive | –
CCc1cccc(CC)c1N(COC)C(=O)CCl | inactive | –
COc1cccc(C(=O)NN(C(=O)c2cc(C)cc(C)c2)C(C)(C)C)c1C | inactive | –
CCOC(=O)COc1cc(-c2nn(C)c(OC(F)F)c2Cl)c(F)cc1Cl | inactive | –
CCCCOC(=O)c1ccccc1C(=O)O | inactive | –
CSC1=N[C@@](C)(c2ccccc2)C(=O)N1Nc1ccccc1 | inactive | –
CNC(=O)ON=C(C)SC | inactive | –
CN(C)[C@@H]1C(=O)C(C(N)=O)=C(O)[C@@]2(O)C(=O)C3=C(O)c4c(O)cccc4[C@@](C)(O)[C@H]3[C@H](O)[C@@H]12 | inactive | –
CNC(=O)ON=C(SC)C(=O)N(C)C | inactive | –

Compound | outcome | AC50
COP(=O)(OC)SCn1c(=O)oc2cc(Cl)cnc21 | inactive | –
CNc1cnn(-c2cccc(C(F)(F)F)c2)c(=O)c1Cl | inactive | –
CCOP(=S)(OCC)Oc1ccc([N+](=O)[O-])cc1 | inactive | –
CCCSP(=O)(OCC)SCCC | inactive | –
Nc1nc(N)nc(NC2CC2)n1 | inactive | –
CC(C)N(C(=O)SCC(Cl)=C(Cl)Cl)C(C)C | inactive | –
CCOP(=S)(OCC)Oc1cc(C)nc(C(C)C)n1 | inactive | –
Cc1nn(-c2cc(NS(C)(=O)=O)c(Cl)cc2Cl)c(=O)n1C(F)F | inactive | –
CCOP(=O)(NC(C)C)Oc1ccc(SC)c(C)c1 (stereo not given) | inactive | –
CON=C(C(=O)OC)c1ccccc1CON=C(C)c1cccc(C(F)(F)F)c1 | inactive | –
CCc1cnc(C2=NC(C)(C(C)C)C(=O)N2)c(C(=O)O)c1 (stereo not given) | inactive | –
COP(=O)(NC(C)=O)SC (stereo not given) | inactive | –
C#CC(C)(C)NC(=O)c1cc(Cl)cc(Cl)c1 | inactive | –
CSc1nnc(C(C)(C)C)c(=O)n1N | inactive | –
CCCOCC(=Nc1ccc(Cl)cc1C(F)(F)F)n1ccnc1 | inactive | –
FC(F)C(F)(F)OCC(Cn1cncn1)c1ccc(Cl)cc1Cl (stereo not given) | – | 86.9 µM (active)
C[Si](Cn1cncn1)(c1ccc(F)cc1)c1ccc(F)cc1 | – | 90 µM (active)
C#CCC1=C(C)C(OC(=O)C2C(C=C(C)C)C2(C)C)CC1=O (stereo not given) | inactive | –
O=c1ccc(=O)[nH][nH]1 | inactive | –
CCc1cccc(C)c1N(C(=O)CCl)C(C)COC (stereo not given) | inactive | –
